Screening results from PubChem.
FMDV inh: High Throughput Screening for Foot and Mouth Disease Virus Antivirals | FMDV antiviral cell-based qHTS | Potency, µM (highest dose often 57.9 µM), usual class: inhibitors | actives 1.2% (n = 410,000); calls by dose curve; tested in HEK293T cells; also: read-out not given here; nearly all actives have a fitted effect of over 45% in size
LASV entry inh: qHTS for Inhibitors of binding or entry into cells for Lassa Virus. Lassa virus pseudotype entry inhibition, cell reporter. Potency, µM (highest dose often 37.9 µM), most hits filed as inhibitors. actives 1.2% (n = 300,000); calls by dose curve; tested in HEK293 cells; also: nearly all actives have a fitted effect of over 50% in size
VACV Venus inh: qHTS for Stage-Specific Inhibitors of Vaccinia Orthopoxvirus: Venus Reporter Primary qHTS; Vaccinia virus Venus reporter expression, fluorescence; Potency, µM (series often up to 36.5 µM), most hits filed as inhibitors; actives 0.46% (n = 330,000); AID 720580, 2013; calls by dose curve; tested in A549 cells; also: nearly all actives have a fitted effect of over 30% in size
Marburg entry inh: qHTS for inhibitors of binding or entry into cells for Marburg Virus. Potency, µM (doses to about 37.8 µM), usual class: inhibitors. actives 1.8% (n = 300,000). AID 540276, 2011. Marburg virus pseudotyped entry inhibition, cell reporter; calls by dose curve; tested in HEK293 cells
Vaccinia mCherry: qHTS for Stage-Specific Inhibitors of Vaccinia Orthopoxvirus: mCherry Reporter Primary qHTS; Vaccinia virus mCherry reporter infection, fluorescence; Potency, µM (titrated, usually from 36.5 µM), hits mostly inhibitors; actives 0.63% (n = 310,000); AID 720579, 2013; calls by dose curve; tested in A549 cells; also: nearly all actives have a fitted effect of over 35% in size
Numbers stand for hits; – = inactive; ? = inconclusive; · = no result given; [ ] = dose if it differs, or a comment. Only some compounds are listed: those with a hit (about 3.2% of all), similar ones and a draw of the others.

SMILES | FMDV inh | LASV entry inh | VACV Venus inh | Marburg entry inh | Vaccinia mCherry
Cc1cc2occ(CC(=O)N(C)CC(=O)Nc3ccc(F)cc3)c2cc1C | – | ? | – | ? | –
CC(=O)c1c(C)[nH]c(C(=O)Nc2ccc(Cl)c(S(=O)(=O)N3CCOCC3)c2)c1C | 22µM | ? | – | ? | ?
Cc1cc(-c2nn(-c3ccccc3F)cc2CN2CCCC(CO)C2)c(C)s1 (configuration not stated) | – | ? | – | 5.6µM | ?
COCCCNCCCOc1ccc(Cl)cc1Br | – | – | · | 16.4µM | ·
CC(=O)Nc1ccc(-c2csc(Nc3ccc(Cl)cn3)n2)cc1 | 25.1µM | – | ? | ? | –
NC(=S)N=Nc1c(O)n(Cc2ccc(Br)cc2)c2ccccc12 | – | ? | 1µM | ? | 1µM
CN(C)c1nc(-c2ccccn2)nnc1-c1ccccc1 | – | ? | ? | ? | 8.9µM
Cc1cccc(N2CCN(C(=O)c3c(C)nn(Cc4ccccc4Cl)c3C)CC2)c1C | 35µM | ? | ? | ? | ·
C=C(C#Cc1ccc(OC)cc1)CCN1C=C(C(=O)OCC)C(c2ccccc2)NC1=O (configuration not stated) | · | ? | · | – | ·
CN(C)CCNc1ccc2ncn3c4ccc(O)cc4c(=O)c1c23 | ? | ? | 1.1µM | ? | 0.79µM
COc1ccccc1-c1cc(C(=O)Nc2c(C)nn(Cc3ccc(Cl)cc3)c2C)no1 | 28µM | ? | ? | 10µM | ?
CC(NC(=O)Cn1c(=O)[nH]c2ccsc2c1=O)C12CC3CC(CC(C3)C1)C2 (configuration not stated) | ? | – | · | – | ·
Cc1ccccc1C(=O)Nc1nnc(-c2ccco2)s1 | ? | 4.1µM | – | 1.3µM | –
Cc1ccccc1Cc1c(C)nc2nc(SCC(=O)N(C)c3ccccc3)nn2c1C | – | – | – | · | –
CCc1nn(CC(=O)Nc2ccc(N(CC)CC)cc2C)c(=O)c2cc3sccc3n12 | – | · | – | – | –
CCOc1ccc(S(=O)(=O)N2CCC(C(=O)NCc3ccncc3)CC2)cc1Cl | – | – | – | – | ?
c1ccc(COc2ncnc3c2ncn3CCCN2CCN(Cc3cccc4ccccc34)CC2)cc1 | 28µM | · | 11µM | · | 10µM
Cc1cccc(C)c1OCc1cc(C(=O)N2CCN(c3ccccc3)CC2C)no1 (configuration not stated) | – | ? | – | 13µM | –
Cc1cccc(CN2CCN(C(=O)CCl)CC2)c1 | 35µM | ? | – | ? | –
O=C(NC1CCN(Cc2ccccc2)CC1)c1ccc2c(c1)[nH]c(=O)n2Cc1ccc(F)cc1 | ? | ? | ? | 2.82µM | ?
O=C(OCc1nc2scc(-c3ccccc3)c2c(=O)[nH]1)c1cc([N+](=O)[O-])ccc1Cl | 39.8µM | – | – | – | –
CCN(CC)S(=O)(=O)c1cc(NC(=O)Cc2ccsc2)ccc1C | – | 0.461µM | ? | – | ?
NC[C@@H]1CC[C@@H](N)[C@@H](O[C@H]2[C@H](O)[C@@H](O[C@H]3O[C@H](CO)[C@@H](O)[C@H](N)[C@H]3O)[C@H](N)C[C@@H]2N)O1 | – | · | – | · | –
CCCCc1nnc(NC(=O)CSCc2cc(=O)n3cc(C)sc3n2)s1 | – | · | · | · | ·
CCCCOC(=O)Nc1ccc(N2CCCCC2)cc1 | – | 8.9µM | – | ? | –
SMILES | FMDV inh | LASV entry inh | VACV Venus inh | Marburg entry inh | Vaccinia mCherry
COc1ccc(S(=O)(=O)Nc2ccc3oc4c(c3c2)CCCC4)cc1 | – | ? | – | 10µM | ?
O=C1C(Cl)=C(NCCc2ccccc2)C(=O)c2ccccc21 | – | ? | – | ? | –
Cc1c(N)nc([C@H](CC(N)=O)NC[C@H](N)C(N)=O)nc1C(=O)N[C@H](C(=O)N[C@H](C)[C@@H](O)[C@H](C)C(=O)N[C@H](C(=O)NCCc1nc(-c2nc(C(=O)NCCCCN=C(N)N)cs2)cs1)[C@@H](C)O)[C@@H](O[C@@H]1O[C@@H](CO)[C@@H](O)[C@H](O)[C@@H]1O[C@H]1O[C@H](CO)[C@@H](O)[C@H](OC(N)=O)[C@@H]1O)c1cnc[nH]1 | – | · | – | · | –
COc1ccc2nc(NC(=O)c3ccccc3C(=O)O)sc2c1 | – | · | · | · | ·
CCOc1ccc(S(=O)(=O)/N=C(\N)c2ccccc2)cc1 | – | 13µM | – | – | ?
Cc1ccccc1-c1nc(-c2ccccn2)no1 | 6.3µM | 1.3µM | – | ? | –
CC(=O)OC[C@H]1O[C@H](C#Cc2ccccc2Cl)C=C[C@H]1OC(C)=O | · | · | · | – | ·
O=C(NCc1ccco1)c1ccc2c(c1)C(=O)c1ccccc1-2 | – | 23µM | · | ? | ·
CC(=O)N1CCN(c2ccc([N+](=O)[O-])c(-n3nc(C)cc3C)c2)CC1 | – | – | – | – | –
O=C(O)CSCc1nc2scc(-c3ccccc3)c2c(=O)[nH]1 | – | – | – | – | –
CCOC(=O)c1c(C)[nH]c(C2=NNC(=NC3CC3)SC2)c1C | 22µM | · | · | · | ·
CCOC(=O)CCC(=O)Nc1ccc([N+](=O)[O-])cc1C | – | – | – | – | –
O=C(NCc1ccccc1)c1nc(S(=O)(=O)Cc2ccc(F)cc2)ncc1Cl | 32µM | ? | –[7.34 µM] | ? | –[7.34 µM]
Cc1ccc(OCC(=O)NNC(=O)C2CCN(c3ncnc4sc(C)c(C)c34)CC2)cc1 | ? | – | – | – | –
CCOC(=O)CCN1C(=O)[C@@H]2[C@H]3[C@H](O)[C@H](O)CC(=NNC(=O)OCc4ccc(OC)cc4)[C@@H]3CC[C@H]2C1=O | · | ? | · | – | ·
COc1ccc(OC)c(C(=O)N2CCOc3ccc(C(C)(O)CN(C)C)cc3C2)c1 (configuration not stated) | – | · | – | · | –
Cc1ccsc1/C=C/c1ccc2ccccc2n1 | – | 13µM | – | ? | –
CC(N)Cc1c[nH]c2ccc(OCc3cccs3)cc12 (configuration not stated) | – | – | – | 21µM | –
CCN(CC)S(=O)(=O)c1cc(NC(=O)c2ccc(-n3cncn3)c([N+](=O)[O-])c2)ccc1C | 13µM | ? | ? | ? | –
O=C(O)c1ccc(NC2=C(Cl)C(=O)c3ccccc3C2=O)cc1 | 25.1µM | · | · | · | ·
Cc1cc(/C=N/Nc2nc(N3CCOCC3)nc(N3CCOCC3)n2)c(C)n1-c1ccccc1 | – | ? | – | ? | –
C[C@]12CCC3C(CC[C@]4(O)CC(O)CC[C@@]34C=O)[C@]1(O)CCC2C1=CC(=O)OC1 (some centres not stated) | ? | · | 10µM | · | ?
CCN1C(=O)[C@@H]2[C@H]3[C@H](O)[C@H](O)CC(=NOC[C@@H](O)COCc4ccco4)[C@@H]3CC[C@H]2C1=O | · | · | · | – | ·
CCN(CC)CCNC1=NCCn2c1cc1cc(OC)ccc12 | – | 8.2µM | · | ? | ·
Cc1ccsc1C(=O)N1CCC1(C)C(=O)NCCC#N (configuration not stated) | – | · | – | · | –
Cc1cc(Cl)c(OCCOCCN2CCCC(C)C2)c(Br)c1 (configuration not stated) | – | 12.6µM | – | ? | –
Cc1cnc(SCc2ccccn2)nc1C1CCCN(C(=O)c2cc3ccccc3oc2=O)C1 (configuration not stated) | – | · | – | · | –
CC(C)C[C@H](N)c1nnc(SCc2ccc(Cl)cc2Cl)o1 | – | – | – | ? | –
